FBW7 activator: human FBW7 E3 ligase activation, primary screen; AlphaScreen FBW7–phospho-cyclin E peptide binding, activator screen; 650,000 tested, 0.13% active; AID 1259310; normalized activity (activation), % at 26.1 µM; in the data active = normalized activity above about 1.9%;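 also: purified mutant Fbw7 with reduced substrate affinity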
GPR151 ag: activates the human receptor GPR151. activation, % at 11.2 µM. 650,000 tested, 1% active. PathHunter beta-arrestin GPR151 cells, luminescence. AID 1508602. Q8TDV0; in the data active = activation above about 4.9%;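 also: 0% = median of compound wells and 100% = cells with positive control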
Target sequence (Q8TDV0 whole entry, looked up): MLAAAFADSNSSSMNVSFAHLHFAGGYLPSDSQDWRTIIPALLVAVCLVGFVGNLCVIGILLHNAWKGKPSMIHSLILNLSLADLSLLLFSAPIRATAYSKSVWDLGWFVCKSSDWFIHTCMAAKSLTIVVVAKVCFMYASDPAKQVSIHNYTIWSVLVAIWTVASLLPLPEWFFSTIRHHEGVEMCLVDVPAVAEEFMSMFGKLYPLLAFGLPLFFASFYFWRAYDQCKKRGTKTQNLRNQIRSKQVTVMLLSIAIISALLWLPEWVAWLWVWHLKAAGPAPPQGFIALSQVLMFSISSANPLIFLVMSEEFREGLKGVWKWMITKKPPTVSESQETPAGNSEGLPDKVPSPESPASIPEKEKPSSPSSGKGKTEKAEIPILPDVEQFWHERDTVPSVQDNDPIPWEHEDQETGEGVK
TEAD-YAP block: TEAD-YAP interaction inhibition; AID 1259422; HEK-TIYL cells, TEAD-Gal4/YAP UAS-luciferase luminescence; inhibition, % at 9.12 µM; 640,000 tested, 1.4% active; in the data active = inhibition above about 32%;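 also: 0% = median of test compound wells and 100% = reference inhibitor wells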
MITF primary: inhibitors of human MITF; 650,000 tested, 0.91% active; inhibition, % at 2.6 µM; AlphaScreen MITF homodimerization, bead proximity signal; O75030; in the data active = inhibition above about 50%;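 also: 0% = vehicle wells with protein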
* hit, by the source's call. Only some compounds are listed: those with a hit (about 3.5% of all), similar ones and a draw of the others.

SMILES	FBW7 activator	GPR151 ag	TEAD-YAP block	MITF primary
COc1ccc(NC(=O)COc2ccc(/C=N/NC(=S)NC(C)C)cc2OC)cc1	0.0	-0.6	33.0*	6.2
Cc1cccc(NC(=O)C2CSCN2C(=O)OCc2ccccc2)c1 (centres undefined)	-0.1	1.4	6.7	-3.5
COc1cc(OC)cc(C(=O)N2CCN(Cc3c[nH]c4ccccc34)CC2)c1	0.2	-0.6	6.6	16.3
O=C(NCC1(c2ccccc2)CCCC1)C1CC12CCN(C(=O)Cc1cscn1)CC2 (centres undefined)	0.1	-0.4	1.9	13.2
O=c1[nH]oc2nc(C3CC3)cc(C(F)(F)F)c12	0.1	2.6	-4.6	5.7
CCOc1ccc(-n2c(SCC(=O)Nc3cccc(OC)c3)nc3c(sc(=S)n3-c3ccccc3C)c2=O)cc1	0.0	-0.5	-5.0	-1.2
O=C1c2ccccc2-c2onc3c(N4CCCCCC4)cc(NCCO)c1c23	-0.5	0.7	36.8*	29.6
Cc1nc2c(-c3ccccc3)cnn2c(N)c1-c1ccccc1	0.1	1.1	89.6*	0.3
Cc1nn(C)c(C)c1-c1nc2c(NCc3nc4ccccc4[nH]3)ncnc2n1C(C)C	0.2	1.5	10.1	12.1
CC(C)c1ccc(Nc2nccn3c(-c4ccoc4)cnc23)cc1	2.3*	-1.0	-10.4	7.3
O=C(Nc1ccc2c(c1)CCC2)c1ccc2c(c1)OCO2	-0.1	-5.5	58.9*	14.7
O=C1N=C(N2CCCC(CO)C2)S/C1=C/c1cccc2ccccc12 (centres undefined)	-0.1	-2.1	60.9*	2.4
NNc1nc(-c2ccc(O)c(O)c2)cs1	-0.4	0.2	5.6	102.7*
NC(=O)c1ccc(NC(=O)c2ccc3ccccc3c2)cc1	0.6	1.1	-77.0	23.3
O=C1c2ccccc2C(=O)N1CC1c2ccccc2CCN1S(=O)(=O)c1ccc(Cl)cc1 (centres undefined)	-0.1	1.0	19.6	3.2
COc1ccc2cc3cc(C(=O)NCCc4ccc(OC)c(OC)c4)oc3nc2c1	0.1	2.0	45.4*	-13.2
O=C(COc1cccnc1[N+](=O)[O-])Nc1cccc(F)c1	0.5	-1.4	-61.4	14.5
CC(C)(C)c1ccc(-c2nc3cc(NC(=S)NC(=O)c4ccco4)ccc3o2)cc1	1.0	4.7	43.4*	12.7
O=C(COc1ccccc1)N1c2ccccc2Sc2ccccc21	0.1	0.1	61.7*	-7.9
CCOC(=O)c1ccc(NC(=O)c2ccc(Br)c(S(=O)(=O)N3CCCCC3)c2)cc1	0.1	0.6	48.9*	-6.4
O=C(Nc1cccc(O)c1)c1cc(-c2cccs2)on1	0.7	-3.6	77.4*	12.9
Cc1cc(/C=C2\Sc3ccccc3N2C)cc(C)[n+]1N(C)C	-0.3	0.5	77.5*	2.7
CCC(C)NC(=O)CCNC(=O)c1ccc(Br)o1 (centres undefined)	0.7	-1.1	-5.0	7.5
COC(=O)c1c(-c2ccccc2Cl)csc1NC(=O)/C=C/C(=O)O	-0.1	0.1	42.1*	5.1
COc1ccccc1C(=O)Nc1ccc2nc(SCC(=O)NCCOc3ccccc3)sc2c1	0.0	0.5	52.8*	-1.6
SMILES	FBW7 activator	GPR151 ag	TEAD-YAP block	MITF primary
COCCCNc1nccn2c(-c3cccc(O)c3)cnc12	-0.6	-0.8	50.9*	5.3
c1cncc(CNc2nc(NCc3nc4ccccc4[nH]3)c3ncn(-c4ccsc4)c3n2)c1	-0.1	1.1	86.1*	-8.0
Cc1ccc(NC(=O)CN2C(=O)NC(c3ccccc3)(c3ccccc3)C2=O)c(C)c1	0.1	0.1	-0.1	-0.6
CN1CCN(c2cc(NCc3ccco3)c3c4c(onc24)-c2ccccc2C3=O)CC1	-1.1	0.2	-11.8	56.1*
O=C(N/N=C/c1cc([N+](=O)[O-])ccc1O)c1cccnc1	-1.6	-2.6	15.9	98.9*
CCOC(=O)CCCSc1nc(N)c2c3c(sc2n1)CCCC3	0.0	-0.3	87.8*	6.8
CSc1ncccc1C(=O)OCc1cc(=O)oc2cc(C)ccc12	0.1	0.1	3.4	10.7
COc1cccc(-c2cncc(-c3ccc(N)cc3)n2)c1	0.0	-0.5	8.0	3.9
Cc1oc2c(c1C(=O)NCC1CCCO1)C(=O)c1ccccc1C2=O (centres undefined)	0.0	-1.6	77.3*	11.4
Cc1ccc(NC(=O)Nc2nnc(COc3ccc(Br)cc3)s2)cc1	0.1	-0.7	-0.6	8.8
CCOC(=O)Nc1ccc(I)cc1	0.2	0.8	-37.8	1.4

Compound activity (PubChem BioAssay)
